The record followed here is PubChem BioAssay (NCATS).

SMILES strings stand for the structures. Results filed as inconclusive are left out. Active and inactive are the calls of the source. Calls follow the shape of the dose curve; as a rule, active = well fitted activation curve with a large enough effect; inconclusive = small, poorly fitted or top-dose-only effect, or another doubt; inactive = no such curve, though single readings can be large or run the other way.
Potency is read from the fitted curve at half-maximal effect.

The experiment concerns the target Rap guanine nucleotide exchange factor 3 (Homo sapiens) (UniProt O95398). The experiment in a line: Counterscreen qHTS for agonist of cAMP-regulated guanine nucleotide exchange factor 3 (EPAC1) (AID 1645889). Also: nearly all actives have a fitted effect of over 40% in size. As to activation: % of control where 0% means no effect. The note with it: EPAC1 Rap1B-BODIPY-GDP exchange, fluorescence; series mostly up to 154 µM; activation: at the top concentration. The method, boiled down: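 Rap1B–BODIPY-GDP (250 nM) with 50 uM GDP; compounds pin-transferred to 9.74 nM–152 uM final (activator) or from 7.32 nM upwards (inhibitor). Fluorescence Ex/Em 480/540 nm read at 5 and 30 min, then after adding cAMP or buffer, at room temperature.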
For orientation: A counterscreen serves to expose hits that act by an unwanted route or on another target.
As for `Cc1c(CCC(=O)O)c(=O)oc2c(C)c3occ(-c4ccc(Br)cc4)c3cc12`, the “activation” value was 5.64% (inactive).

Consider `CCN(CC)C1=CC2=CC(=C(C#N)C#N)CCC2CC1` (stereo not given), for which the Potency was 25.1 µM (active).

For `Cc1ccnc(NCc2cccc3ccccc23)c1`, the “activation” value was 17.5% (inactive).

With `O=C(NCc1ccc(OC(F)(F)F)cc1)c1cccc2c1C(=O)c1ccc(N3CCCC3)cc1S2(=O)=O`, the activation was 20% [at 30.8 µM] (inactive).

On to `CCCCN(C)C1=CC2=CC(=C(C#N)C#N)CCC2CC1` (stereo not given), for which the Potency was 39.8 µM (active).

In the case of `COc1cccc(C2=NN(C(=O)c3ccco3)C(c3ccco3)C2)c1` (stereo not given), the “activation” value was 31.3% (inactive).

For the compound `O=C(CC1Sc2ccccc2NC1=O)OCc1cc(=O)oc2cc(O)ccc12` (stereo not given), the “activation” value was 14.1% (inactive).

On to `CN1/C(=C\C=C2/C(=O)Oc3ccccc3C2=O)C(C)(C)c2ccccc21`, for which the Potency is 20 µM (active).

Take `CCN(CC)CCCC(C)n1c2nc(=O)[nH]c(=O)c-2nc2cc(Cl)ccc21` (stereo not given): the Potency is 63.1 µM (active).

As for `Cc1cc2ccccn2c1C(=O)c1ccccc1Br`, the Potency is 25.1 µM (active).
